According to paper PMC4336329 (PLoS ONE, 2015):
The whole screen tested about 310,000 compounds, of which about 14,000 (4.5%) showed an effect of 50% or more. Effects have a minus sign here. What follows is part of a selection rich in strong results, with near analogues and random picks from the rest.

What follows are compounds tested against human ether-à-go-go-related gene (hERG) potassium channel (human, UniProt Q12809) (assay: primary screen, population patch clamp on CHO cells stably expressing hERG; higher = less effect of the substance).
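Further: peak tail current of the secondary pulse compared with the same well before compound.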

human ether-à-go-go-related gene (hERG) potassium channel, sequence (Q12809 whole entry, looked up): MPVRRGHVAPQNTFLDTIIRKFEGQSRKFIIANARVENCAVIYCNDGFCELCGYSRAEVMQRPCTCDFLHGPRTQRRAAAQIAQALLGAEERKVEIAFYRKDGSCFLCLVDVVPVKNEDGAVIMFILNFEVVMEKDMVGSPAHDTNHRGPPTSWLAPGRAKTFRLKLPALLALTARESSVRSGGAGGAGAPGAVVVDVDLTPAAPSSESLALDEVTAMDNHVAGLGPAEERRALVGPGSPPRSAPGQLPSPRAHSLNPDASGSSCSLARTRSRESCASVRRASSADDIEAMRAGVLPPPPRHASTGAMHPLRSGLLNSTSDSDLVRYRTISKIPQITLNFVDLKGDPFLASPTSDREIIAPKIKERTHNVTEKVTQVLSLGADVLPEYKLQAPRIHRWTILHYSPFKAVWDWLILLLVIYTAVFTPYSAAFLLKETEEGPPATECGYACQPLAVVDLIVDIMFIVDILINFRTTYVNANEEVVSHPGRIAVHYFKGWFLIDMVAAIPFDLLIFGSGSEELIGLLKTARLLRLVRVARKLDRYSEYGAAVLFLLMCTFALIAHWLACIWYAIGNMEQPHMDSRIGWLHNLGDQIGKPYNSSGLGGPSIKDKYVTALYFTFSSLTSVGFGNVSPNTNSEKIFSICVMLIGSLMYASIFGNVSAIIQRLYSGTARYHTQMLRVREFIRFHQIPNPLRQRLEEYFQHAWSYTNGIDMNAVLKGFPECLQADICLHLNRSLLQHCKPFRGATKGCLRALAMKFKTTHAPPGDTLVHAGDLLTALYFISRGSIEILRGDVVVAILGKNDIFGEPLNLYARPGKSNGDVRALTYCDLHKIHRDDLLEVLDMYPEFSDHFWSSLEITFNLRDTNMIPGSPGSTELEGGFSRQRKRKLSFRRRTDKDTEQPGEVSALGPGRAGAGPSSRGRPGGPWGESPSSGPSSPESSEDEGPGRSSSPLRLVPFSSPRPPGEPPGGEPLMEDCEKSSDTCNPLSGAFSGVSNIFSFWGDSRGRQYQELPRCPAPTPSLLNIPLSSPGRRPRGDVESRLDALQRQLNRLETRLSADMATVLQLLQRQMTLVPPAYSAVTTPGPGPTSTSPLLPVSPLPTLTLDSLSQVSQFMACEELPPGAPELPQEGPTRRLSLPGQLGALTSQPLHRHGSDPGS

Compound	hERG current change (%, negative = inhibition) at 10uM [%]
C=CCn1c(O)c(N=NC(=O)CNC(=O)/C=C/c2ccco2)c2ccccc21	-58.2
CCOc1ccc(NC(=O)C(CC(=O)O)Cc2ccccc2)cc1 (centres unmarked)	5.94
CCOc1ccc(C(=O)NC(=S)Nc2cccnc2)cc1[N+](=O)[O-]	-16.1
CC(C)OCCCNC(=O)c1cc(Sc2ccc(F)cc2)nc2ccccc12	-5.77
COc1cccc(/C=N/NC(=O)Cn2nc(C)c([N+](=O)[O-])c2C)c1O	-13.1
Cc1[nH]c2ccccc2c1C(=O)C(C)OC(=O)c1ccccc1NCCO (centres unmarked)	15
Cc1ccc(C(=O)NCC(=O)OCC(=O)c2c(N)n(C)c(=O)n(C)c2=O)s1	9.14
N#Cc1nc(-c2ccc(OCc3ccccc3)cc2)oc1N1CCOCC1	10.4
C=CCNC(=O)CSc1nnc(-c2cccs2)o1	-0.265
CCCCCCN1C2=NCCCN2c2ccccc21.Cl	-78.3
CCN(CC)CCCC(C)NC(=O)c1cccc(S(=O)(=O)N2CCc3ccccc32)c1.Cl (centres unmarked)	-58.5
COc1ccc(C(=O)Nc2ncc(C)s2)cc1S(=O)(=O)N1CCOCC1	-56.2
O=C(CN1CCN(C/C=C/c2ccccc2)CC1)NCc1ccccc1	-73.3
CCCCn1nc(C(=O)N(CC)CC(=O)Nc2c(F)cccc2F)c2ccccc2c1=O	-7.72
O=C(CN1CCN(c2ccccn2)CC1)Nc1ccc(F)cc1.O=C(O)C(=O)O	-47.2
CC(=O)Nc1ccc(SC[C@H](c2ccccc2)N2CCN(CCc3ccccc3)CCC2=O)cc1	-75.1
CCOC(=O)C1(CCOc2ccccc2)CCN(Cc2ccc(OCC)c(CO)c2)CC1	-79.5
O=C(CN(C(=O)c1csnn1)c1ccc(F)cc1)NCc1ccc2c(c1)OCO2	9.12
O=C(OCC(=O)N1CCN(C(=O)c2ccco2)CC1)c1cccc(F)c1	-16.8
N#Cc1c2c(c(NCCOCCO)n3c1nc1ccccc13)CCCC2	-63.3
COc1cc2cc(CN(CCN3CCOCC3)C(=O)Nc3ccc(F)cc3)c(=O)[nH]c2cc1OC	-28.6
CC(=O)Nc1cccc(N(C(=O)C2COc3ccccc3O2)C(C(=O)NC2CCCCC2)c2cn(C)nc2C)c1 (centres unmarked)	24.1
COC(=O)c1sc(NC(=O)c2cnccn2)c(C(=O)OC)c1C	18.7

Compound	hERG current change (%, negative = inhibition) at 10uM [%]
CC1CCCN(C(=O)NC(=O)c2ccc(Cl)cc2)C1 (centres unmarked)	3.85
CC1CCC(C(C)C)C(OC(=O)COC(=O)c2ccc(N)cc2)C1 (centres unmarked)	6.47
COc1cc(NC(=O)C(c2ccccc2)c2ccccc2)c(C(=O)O)cc1OC	16.7
CSc1nnc(C)c(/C=C/NOCc2cccc(F)c2)n1	4.03
O=C(c1cccs1)N1CCN(CCc2ccccc2)CC1	-48.6
CC(OC(=O)c1ccc(Br)c(S(=O)(=O)N2CCOCC2)c1)C(=O)NC1CCCCC1C (centres unmarked)	-49.9
Cc1c(C(=O)N2CCCCCC2)c(S(=O)(=O)Nc2cccc(F)c2)c(C)n1C	9.56
COc1ccc(C(=O)/C(=C/N(C)C)S(=O)(=O)c2ccccc2)cc1	10.8
CCCCN(CCCC)CC(O)Cn1c2ccccc2c(=O)c2ccccc21 (centres unmarked)	-68
c1ccc(-c2[nH]ncc2CN2CCN(Cc3ccc4c(c3)OCO4)CC2)cc1	-37.9
CC(C)(C)NC(=O)C(c1ccncc1)N(CC1CCCO1)C(=O)Cn1nnc(-c2ccc(F)cc2)n1 (centres unmarked)	-3.33
CCN(CC)CCN=Cc1c(O)n(Cc2ccccc2)c(=O)[nH]c1=O [14739636]	-31.3
COc1ccc(OC)c(/C=N/N2CCN(c3ccc(Cl)cc3)CC2)c1	8.58
CSc1nnc(-c2ccco2)c(-c2ccco2)n1	2.75
COc1ccc(NC(=O)N(CCN2CCCC2)Cc2cc3cc(OC)c(OC)cc3[nH]c2=O)cc1	-4.32
Cc1ccc2c(CN3CCN(S(=O)(=O)/C=C/c4ccccc4)CC3)cc(=O)oc2c1	-72.4
CC(=O)c1ccc(NC(=O)c2cnn3c(C(F)F)cc(C4CC4)nc23)cc1	11.1
C#CCOCCOCCOCCNc1nc(N2CCN(C(=O)[C@H]([C@@H](C)CC)n3cc([C@@H](N)CO)nn3)CC2)nc(N2CCN(C(=O)[C@H](CCCCN)n3cc([C@@H](N)CC(C)C)nn3)CC2)n1.Cl	-0.687
O=C(NCc1cccnc1)Nc1ccc(F)cc1F	-4.58
Cc1cc(C(=O)NC2CCCN(Cc3ccc(Cl)cc3)C2)n(C)n1 (centres unmarked)	-16
O=C(CSc1ccsc1[N+](=O)[O-])N1CCN(c2ccc(Cl)cc2)CC1	10
CC1(C)CC2CC(C)(CN2S(=O)(=O)c2cccc(C(=O)OCC(N)=O)c2)C1 (centres unmarked)	-7.62
Cc1cccc(OCC(=O)Nc2ccc(S(=O)(=O)Nc3onc(C)c3C)cc2)c1C	13.3

Compound	hERG current change (%, negative = inhibition) at 10uM [%]
NC(=O)c1ccccc1NC(=O)/C=C/c1c(Cl)cccc1Cl	-31.3
COc1cc(/C=N/N=C(N)N)ccc1OCc1ccc(Cl)cc1	-50.5
O=C(Nc1scc(-c2ccccc2)c1C(=O)O)c1ccco1	-0.991
O=C(COC(=O)/C=C/c1ccc(S(=O)(=O)N2CCOCC2)cc1)NC1CCCCCCC1	32.2
Br.Cn1c(=N)n(CC(=O)c2ccc(Br)s2)c2ccccc21	-6.86
CCCc1c(C)nc(N2CCN(c3ccccc3OC)CC2)[nH]c1=O	25.2
COC(=O)c1ccc(NC(=O)CN2CCN(CC#N)CC2)cc1.O=C(O)C(=O)O	3.24
Cc1ccc(-n2nnc3c(=O)n(CC(=O)NCc4ccccc4)cnc32)cc1	-15.5
COc1ccc(OC)c2sc(N(CCCN(C)C)C(=O)c3ccc(S(=O)(=O)N4CCc5ccccc5C4)cc3)nc12.Cl	-8.54
COc1ccc(NC(=O)CSc2nnc(CNc3ccc(C)cc3)n2C)cc1	25.2
O=C(O)c1ccc(/C=C/c2nc3sc4c(c3c(=O)[nH]2)CCC4)cc1	14.2
CCN(CC)CCn1c2ccc(F)cc2c2nc(C)sc21.Cl	-54.3
O=c1c2ccccc2nnn1-c1ccc(Br)cc1	12
COc1ccccc1NC(=O)Nc1nc(CC(=O)NCc2ccc(F)cc2)cs1	-11.4
Cn1c(O)c(C=Nc2ccccc2-c2ccccc2)c(=O)n(C)c1=O	4.4
Cc1ccc(-n2nc3c(=O)n(C(C)C(=O)NCc4ccc5c(c4)OCO5)nc(C)c3c2C)cc1 (centres unmarked)	1.78
CO/N=C(\C(=O)O)c1csc(NN=C(C)C)n1	16.2
COc1cc(OC)c(NS(=O)(=O)c2cn(C)cn2)cc1Cl	5.67
COc1ccc(C(=O)C2CCCN(C(=O)c3cccc(Cn4cccn4)c3)C2)cc1F (centres unmarked)	-14.5
Cc1nc2nc[nH]n2c(=O)c1CCOC(=O)c1ccccc1F	20.7
CC(C)(OC(=O)c1ccc(C#N)cc1)c1cc2ccccc2c(=O)o1	-73.1
Cn1cccc1-c1nc2ccccc2n1C	-1.23
Cc1c(Cl)cccc1NC(=O)COC(=O)c1c2c(nc3ccccc13)CCN(Cc1ccccc1)C2	2.82

Compound	hERG current change (%, negative = inhibition) at 10uM [%]
Cc1ccc(CN(C)CC(=O)Nc2cccc([N+](=O)[O-])c2)o1	-58.4
COc1ccc(-c2n[nH]c3c2CN(C(=O)c2ccccc2)CC3)cc1	-6.13
Cc1ccc(-n2c(=O)c3c(C)c(C)sc3n(Cc3cc(=O)n4ccccc4n3)c2=O)cc1C	-4.43
O=C(CCC(=O)N(CC(=O)NC1CCCCC1)c1ccc(F)cc1)Nc1nccs1	-73.7
O=C(NC1CCCN(Cc2ccc(Cl)cc2)C1)C1CCC1 (centres unmarked)	-13.6
Cc1cc(C)nc(-n2nc(C)c(C3(O)C(=O)Nc4ccc(F)cc43)c2N)n1 (centres unmarked)	3.79
COc1cccc(CC2(CO)CCCN(Cc3cc(F)ccc3-n3cccn3)C2)c1 (centres unmarked)	-77.3
Cc1cccc(N2CCN(c3cc(C)nc4nnnn34)CC2C)c1 (centres unmarked)	-53.1
O=C(NNC(=O)c1ccc([N+](=O)[O-])cc1)c1ccc(Br)cc1	14.5
Cc1nn(-c2ccccc2)c(N)c1-c1ccccc1	5.13
CCc1ccc(OCC(=O)N2CCN(c3ccccc3F)CC2)cc1	20.2
COCCCn1c(=NC(=O)c2ccncc2)c(C#N)cc2c(=O)n3cccc(C)c3nc21	-68
CCCCCCCNC(=O)C1(CC2CC(c3cccc(Br)c3)=NO2)CCN(C(=O)OC(C)(C)C)CC1 (centres unmarked)	3.88
CN(Cc1ccccn1)C(=O)C1CCC(=O)N(Cc2cccc(F)c2)C1 (centres unmarked)	6.47
CN(C)CCNC(=O)CCn1nc(-c2ccc(Cl)cc2)ccc1=O	-15.4
Cc1ccc(NC(=O)CSc2nnc(-c3cccnc3)n2-c2ccc(C)cc2)cc1	-21.4
Cc1cccc(NC(=O)CN2CCN(C(=O)C3CCN(C(=O)/C=C/c4ccccc4)CC3)CC2)c1C	-73.9
C=CCOc1ccccc1CN1CCCN(C)CC1	6.51
CCOc1ccccc1CN1CCNC(=O)C1CC(=O)N(C)Cc1nonc1C (centres unmarked)	8.59
Cl.c1coc(CNc2ncnc3ccccc23)c1	2.88
